Most compounds without a hit are left out; they make up all but 4% or so of the library.
PAX8 reporter – inhibitors of PAX8 transcriptional activity in RMG-I cells | AID 652154 | 360,000 compounds, 1.2% hits | inhibition, % at 12.6 µM | RMG-I TPO-luciferase reporter, SteadyGlo, 24 h;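 active means mean replicate inhibition at least 60% with every replicate also reaching 60%; inconclusive means only one of the two criteria is met; inactive means mean below 60% and not all replicates reaching 60%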;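 further: luciferase light reporting Pax8 driven TPO promoter activity; plate controls were median of neutral control wells for no effect and mitoxantrone controls for full effect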
esBAF inh – blocks esBAF chromatin remodeling in mouse ES cells | Bmi1-luciferase knock-in reporter, 24 h; 100% = twice the neutral-well signal | reporter increase, % at 12.5 µM | 350,000 compounds, 2% hits | AID 602393; in the data active means activation above about 40%; inconclusive means no clear call, values can overlap the other calls;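 further: 0% = median of the plate's neutral control wells and 100% = double that signal; a rise in the Bmi1 reporter signal indicates esBAF inhibition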
MITF TRPM1 inh – reduces MITF-dependent TRPM1 promoter luciferase signal. 330,000 compounds, 0.83% hits. AID 488899. inhibition, % at 12.5 µM. SK-MEL-5 TRPM1 promoter luciferase, 24 h;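 active means mean inhibition across replicates of 60% or more, whatever share of single replicates reaches that level; inconclusive means some that reach 60%, reason not given; inactive means mean inhibition across replicates below 60%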
EWS-Fli inh – blocks EWS/Fli oncoprotein-driven transcription; 350,000 compounds, 0.67% hits; A673 NR0B1-luciferase reporter, viability-normalised; inhibition, % at 12.6 µM;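 active means mean inhibition of at least 50% after viability correction, with every replicate also passing that limit; inconclusive means mean reaches 50% but only one of two replicates passes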;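 further: firefly luciferase signal divided by Alamar Blue viability fluorescence both relative to DMSO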
Wnt act – Wnt/beta-catenin pathway activation; 300,000 compounds, 1.2% hits; activation, % at 9.35 µM; Wnt/beta-catenin reporter cell assay, activator, plate reader; in the data active means activation above about 30%, passing the limit was not always enough; inconclusive means no clear call, values can overlap the other calls;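 further: 0% = neutral control wells and 100% = positive control wells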
MITF act – activators of MITF-driven TRPM1 promoter activity in SK-MEL-5 cells; SK-MEL-5 TRPM1-promoter luciferase, 24 h; % of positive control, neutral wells = 0; activation, % at 12.5 µM; 300,000 compounds, 0.75% hits; AID 588334;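 active means mean activation of at least 80% with every replicate also reaching 80%; inconclusive means mean reaches 80% but some replicate falls short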;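 further: 0% = neutral control wells and 100% = parthenolide positive control wells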
An asterisk follows results filed as active; ! = not active in a repeat.

`FC(F)Oc1ccc(NC(=S)NNc2ccnc3cc(Cl)ccc23)cc1` gave PAX8 reporter 37, esBAF inh 15, MITF TRPM1 inh 69*, EWS-Fli inh 13, Wnt act -3 and MITF act -69.
For Clc1cccc(CSc2ccc(-c3cccnc3)nn2)c1 the results were PAX8 reporter -26, esBAF inh 9, MITF TRPM1 inh -16, EWS-Fli inh -24, Wnt act 6 and MITF act 13.
CCCNC(=O)C[C@@H]1C[C@@H]2c3cc(NC(=O)Nc4ccc(OC)cc4)ccc3O[C@@H]2[C@@H](CO)O1 was read as PAX8 reporter -7, esBAF inh 2 and EWS-Fli inh -2.
For O=C(c1ccc([N+](=O)[O-])s1)N1CCCc2ccccc21 the results were PAX8 reporter 3, esBAF inh 3, MITF TRPM1 inh 70*, EWS-Fli inh 11, Wnt act -1 and MITF act -70.
Screening Cc1ccc(NC(=O)c2c(Cl)n(C)c3ccccc23)cc1 returned esBAF inh 67*, MITF TRPM1 inh -3 and MITF act 4.
COc1ccc2nc(N3CCN(C(=O)C4COc5ccccc5O4)CC3)sc2c1 (stereo not drawn) was read as PAX8 reporter -247, MITF TRPM1 inh -97, EWS-Fli inh -107, Wnt act -3 and MITF act 100*.
COc1ccc2oc(C(=O)Nc3nc(C)cs3)c(C)c2c1 was read as PAX8 reporter -204, esBAF inh 22, MITF TRPM1 inh -76, EWS-Fli inh 4, Wnt act 51* and MITF act 79.
Screening COc1cccc(-c2ccc3n(c2=O)C[C@H]2[C@H](CO)[C@@H](C(=O)NC4CCC4)N(S(C)(=O)=O)[C@@H]32)c1 returned PAX8 reporter 0, esBAF inh -2 and EWS-Fli inh 0.
Screening COc1ccc(C#Cc2ccc([C@H]3[C@@H](CO)N4CCCCN(C(=O)Nc5ccc(F)cc5)C[C@H]34)cc2)cc1 returned PAX8 reporter -1.
Screening Cc1cc(C)c2[nH]c(O)c(N=Nc3ccc(C(=O)O)cc3)c2c1 returned PAX8 reporter -59, esBAF inh 47*, MITF TRPM1 inh 2, EWS-Fli inh -49, Wnt act 1 and MITF act -2.
`CC1Sc2ccc(C(=O)OCc3ccccc3Cl)cc2NC1=O` (stereo not drawn) gave PAX8 reporter -186, MITF TRPM1 inh -185, EWS-Fli inh -81, Wnt act inconclusive and MITF act 186*.
CCCN1C[C@H](C)[C@@H](OC)CN(C)C(=O)c2ccc(NC(=O)c3ccc(F)cc3)cc2OC[C@@H]1C was read as PAX8 reporter 5, esBAF inh 5 and EWS-Fli inh 3.
For CC(=O)N1[C@@H](CO)[C@H](c2ccccc2)C12CN(C(=O)Nc1ccccc1F)C2 the results were EWS-Fli inh -4.
COCC#Cc1cnc2c(c1)C(=O)N([C@H](C)CO)C[C@H](C)[C@H](CN(C)C)O2 was read as esBAF inh -1 and EWS-Fli inh 1.
`CCCCOc1ccc(-c2nc(-c3cccnc3)no2)cc1` gave esBAF inh 7, MITF TRPM1 inh -92 and MITF act 99*.
`O=C(Nc1ccccc1)OCCc1ccccn1` gave PAX8 reporter -214, esBAF inh 80*, MITF TRPM1 inh -51, EWS-Fli inh -89, Wnt act 13 and MITF act 51.
For C[C@@H]1CN([C@H](C)CO)S(=O)(=O)c2ccc(C#Cc3ccc(F)cc3)cc2O[C@H]1CN(C)C(=O)NC1CCCC1 the results were esBAF inh -13 and EWS-Fli inh 29.
`Cc1nnc(SCC(=O)N/N=C/c2cn(-c3ccccc3)nc2-c2ccccc2)n1-c1ccccc1` gave esBAF inh 63*, MITF TRPM1 inh -22 and MITF act 28.
For Cc1ccc(CNc2ccc([N+](=O)[O-])cc2C(N)=O)cc1 the results were PAX8 reporter -128, esBAF inh 54*, MITF TRPM1 inh -103, EWS-Fli inh -93, Wnt act 20 and MITF act 106*.
CC(C)NC(=O)N(C)C[C@H]1Oc2ccc(NC(=O)Nc3ccccc3)cc2C(=O)N([C@H](C)CO)C[C@@H]1C was read as PAX8 reporter -22, esBAF inh -6, MITF TRPM1 inh 2, EWS-Fli inh -12, Wnt act 36* and MITF act -2.
For c1cc2c(cc1C1CCCCC1)c1c3n2CCCNC3CCC1 (stereo not drawn) the results were MITF TRPM1 inh 99* and MITF act -99.
`COCC(=O)N(C)C[C@H]1Oc2ncc(C#C[C@@H](C)O)cc2C(=O)N([C@H](C)CO)C[C@H]1C` gave esBAF inh -4 and EWS-Fli inh 2.
Screening C[C@@H]1CN([C@@H](C)CO)C(=O)Cc2cc(NC(=O)Nc3ccccc3)ccc2O[C@H]1CN(C)Cc1ccc(-c2ccccc2)cc1 returned PAX8 reporter 68*, esBAF inh 4 and EWS-Fli inh 10.
`O=[N+]([O-])c1ccc(-c2cn(-c3ccccc3F)c(=S)[nH]2)cc1` gave PAX8 reporter -24, MITF TRPM1 inh -24, EWS-Fli inh -16, Wnt act 2 and MITF act 24.
Cn1c(CNc2nc3ccccc3n2C)nc2ccccc21 was read as PAX8 reporter -102, esBAF inh 68*, MITF TRPM1 inh -37 and Wnt act 21.
`COc1ccc(C(=O)C[n+]2cc(-c3ccc(OC)cc3)n3c2CCCC3)cc1` gave PAX8 reporter 72*!, esBAF inh -38, MITF TRPM1 inh 39, EWS-Fli inh 19, Wnt act -1 and MITF act -38.
For N#Cc1ccc(OCC(=O)N2CCc3ccccc32)cc1 the results were PAX8 reporter -89, esBAF inh 45*, MITF TRPM1 inh -65, EWS-Fli inh -63, Wnt act -4 and MITF act 72.
For CC12CCC(C(=O)Nc3nc4ccc(Br)cc4s3)(OC1=O)C2(C)C (stereo not drawn) the results were PAX8 reporter -81, MITF TRPM1 inh -51, EWS-Fli inh -72, Wnt act 53* and MITF act 44.
CCNC(=O)C[C@H]1CC[C@@H](NS(=O)(=O)c2ccc(F)cc2)[C@H](CO)O1 was read as PAX8 reporter -2, esBAF inh 4 and EWS-Fli inh 0.
`CN(CCc1cn[nH]c1)Cc1nc(C(c2ccccc2)c2ccccc2)no1` gave PAX8 reporter 144*, esBAF inh -3, MITF TRPM1 inh 6, EWS-Fli inh 8, Wnt act -1 and MITF act -4.
For CCC1=Nc2cc(C(=O)NCc3ccco3)ccc2Sc2ccc(C)cc21 the results were PAX8 reporter 84*, MITF TRPM1 inh 42, EWS-Fli inh 17, Wnt act -11 and MITF act -42.
C[C@H](CO)N1C[C@H](C)[C@@H](CN(C)CC2CC2)Oc2ccc(NC(=O)Nc3ccc(F)cc3)cc2CC1=O was read as PAX8 reporter 11, esBAF inh 0 and EWS-Fli inh 1.

From PubChem BioAssay
